Laboratory results reported in PubChem BioAssay (EPA / NIEHS).
Inconclusive results are not listed. Active and inactive are the calls of the source. Rule for the calls, unless noted: active = hit-call score of the fitted dose curve at least 0.9, where 1 is the maximum; inconclusive = response in the unintended direction; inactive = score below 0.9.

System: IYD (gene 389434)
Experiment: CCTE_GLTED_hIYD: CCTE's human Iodotyrosine Deiodinase (xIYD) Inhibition Assay, Great Lakes Toxicology and Ecology Division (GLTED) Lab (AID 2284317);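 note: cell-free human IYD enzyme made in baculovirus insect cells; iodide freed from monoiodotyrosine measured by cerium arsenite color change at 420 nm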
Details: not given
How it was run: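 Absorbance change at 420 nm from the iodide-catalysed cerium-arsenic reaction reports free iodide released by human IYD from monoiodotyrosine. Enzyme, substrate and chemical are incubated 3 h; loss of signal is fitted relative to DMSO baseline.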

Row | Compound | AC50 | outcome
1 | CCCCC(CC)COP(=O)(O)OCC(CC)CCCC (stereo unspecified) | 100 µM (active) | –
2 | O=C(O)C(F)(F)C(F)(F)C(F)(F)C(F)(F)C(F)(F)C(F)(F)C(F)(F)C(F)(F)Cl | 74.4 µM (active) | –
3 | O=C(Cl)C(F)(F)C(F)(F)C(F)(F)C(F)(F)C(F)(F)C(F)(F)C(F)(F)C(F)(F)F | 139 µM (active) | –
4 | CC(Cc1ccc(O)c(O)c1)C(C)Cc1ccc(O)c(O)c1 (stereo unspecified) | – | inactive
5 | O=C(O)C(F)(F)C(F)(F)C(F)(F)C(F)(F)C(F)(F)C(F)(F)C(F)(F)C(F)(F)C(F)(F)C(F)F | 73.5 µM (active) | –
6 | CCN(Cc1cccc(S(=O)(=O)O)c1)c1ccc(C(=C2C=CC(=[N+](CC)Cc3cccc(S(=O)(=O)O)c3)C=C2)c2ccc(O)cc2S(=O)(=O)[O-])cc1 | 66.1 µM (active) | –
7 | O=S(=O)(O)C(F)(F)C(F)(F)C(F)(F)C(F)(F)C(F)(F)C(F)(F)C(F)(F)F | 100 µM (active) | –

System: not listed separately
Experiment: CCTE_Mundy_HCI_iCellGluta_NOG_NeuriteLength: CCTE's Neurite Outgrowth Assay in iCellGluta cells for Neurite Length, Mundy Lab (AID 2284318)
Details: not given
How it was run: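 Automated high-content imaging of betaIII-tubulin (Alexa Fluor-488) and Hoechst-stained cells gave neurite length, normalized to the DMSO baseline.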

Row | Compound | outcome
8 | O=C(O)C(F)(F)C(F)(F)OC(F)(F)F | inactive
9 | FC(F)(F)C(F)(F)C(F)(F)C(F)(F)CCI | inactive
10 | FC(F)(F)C(F)(F)C(F)(F)C(F)(F)C(F)(F)C(F)(F)C(F)(F)C(F)(F)F | inactive
11 | FC(F)(F)C(F)(F)C(F)(F)C(F)(F)C(F)(F)C(F)(F)C(F)(F)C(F)(F)CCS | inactive
12 | O=C(O)C(F)(F)C(F)(F)C(F)(F)C(F)(F)C(F)(F)C(F)(F)C(F)(F)C(F)(F)Cl | inactive
13 | CC(CCl)OP(=O)(OC(C)CCl)OC(C)CCl (stereo unspecified) | inactive
14 | FC(F)(F)C(F)(F)C(F)(F)C(F)(F)C(F)(F)C(F)(F)CC1CO1 (stereo unspecified) | inactive
15 | OCC(F)(F)C(F)(F)C(F)(F)C(F)F | inactive
16 | N=C(N)C(F)(F)C(F)(F)C(F)(F)C(F)(F)C(F)(F)C(F)(F)C(F)(F)F | inactive
17 | C=C(C)C(=O)OCC(F)(F)C(F)(F)C(F)(F)F | inactive
18 | O=P(O)(O)OCCC(F)(F)C(F)(F)C(F)(F)C(F)(F)C(F)(F)C(F)(F)F | inactive
19 | FC(F)(F)C(F)(F)C(F)(F)CI | inactive
20 | C=CC(=O)OCC(F)(F)C(F)(F)C(F)(F)C(F)(F)COC(=O)C=C | inactive
21 | O=C(O)C(F)(F)C(F)(F)C(F)(F)F | inactive
22 | OCC(F)(F)C(F)(F)C(F)(F)F | inactive
23 | O=C(CC(=O)C(F)(F)C(F)(F)F)C(F)(F)F | inactive
24 | OCCCC(F)(F)C(F)(F)C(F)(F)C(F)(F)C(F)(F)C(F)(F)C(F)(F)F | inactive

System: not listed separately
Experiment: CCTE_Deisenroth_5AR_NBTE_donor: CCTE's 5alpha-reductase NanoBRET Target Engagement Assay […], Deisenroth Lab (AID 2284319; active = hit-call score of the fitted dose curve at least 0.9, where 1 is the maximum; inactive = score below 0.9)
Details: actives raise or lower the signal
How it was run: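 HEK293T cells transiently expressing SRD5A2-NanoLuc, exposed 5 h to chemicals (8 points, 10 nM - 29.9 uM), with testosterone tracer for the final 2 h. Donor luminescence at 460 nm read after Nano-Glo substrate plus extracellular NanoLuc inhibitor; bidirectional fit versus DMSO.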

Row | Compound | AC50 | outcome
25 | CC(Cc1ccc(O)c(O)c1)C(C)Cc1ccc(O)c(O)c1 (stereo unspecified) | 64.7 µM (active) | –
26 | CCN(Cc1cccc(S(=O)(=O)O)c1)c1ccc(C(=C2C=CC(=[N+](CC)Cc3cccc(S(=O)(=O)O)c3)C=C2)c2ccc(O)cc2S(=O)(=O)[O-])cc1 | – | inactive
27 | O=C(OCCOCCOCCOC(=O)c1ccccc1)c1ccccc1 | – | inactive

System: not listed separately
Experiment: CCTE_Deisenroth_5AR_NBTE_acceptor: CCTE's 5alpha-reductase NanoBRET Target Engagement Assay - Autofluorescence Screen, Deisenroth Lab (AID 2284321; active = hit-call score of the fitted dose curve at least 0.9, where 1 is the maximum; inactive = score below 0.9;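 note: compound fluorescence in the acceptor channel under 460 nm excitation flags autofluorescence artifacts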)
Details: actives raise or lower the signal
How it was run: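 Autofluorescence counter-screen: chemicals at an assumed nominal 100 uM in DMSO were scanned in three independent runs with 460 nm excitation. Gain or loss of acceptor signal was fitted bidirectionally against DMSO.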

Row | Compound | AC50 | outcome
28 | CC(Cc1ccc(O)c(O)c1)C(C)Cc1ccc(O)c(O)c1 (stereo unspecified) | 50 µM (active) | –
29 | CCN(Cc1cccc(S(=O)(=O)O)c1)c1ccc(C(=C2C=CC(=[N+](CC)Cc3cccc(S(=O)(=O)O)c3)C=C2)c2ccc(O)cc2S(=O)(=O)[O-])cc1 | 1.52 µM (active) | –
30 | O=C(OCCOCCOCCOC(=O)c1ccccc1)c1ccccc1 | – | inactive

System: SRD5A2 (gene 6716)
Experiment: CCTE_Deisenroth_5AR_NBTE_ratio: CCTE's 5alpha-reductase NanoBRET Target Engagement Assay - Ratio, Deisenroth Lab (AID 2284322; active = hit-call score of the fitted dose curve at least 0.9, where 1 is the maximum; inactive = score below 0.9)
Details: actives raise or lower the signal
How it was run: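 HEK293T transiently expressing SRD5A2-NanoLuc; cells exposed to chemical (8-point, 10 nM - 29.9 uM) for 5 h total, testosterone tracer added for final 2 h. NanoBRET acceptor/donor ratio (650/460 nm), bidirectional fit vs DMSO.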

Row | Compound | AC50 | outcome
31 | CC(Cc1ccc(O)c(O)c1)C(C)Cc1ccc(O)c(O)c1 (stereo unspecified) | 93.7 µM (active) | –
32 | CCN(Cc1cccc(S(=O)(=O)O)c1)c1ccc(C(=C2C=CC(=[N+](CC)Cc3cccc(S(=O)(=O)O)c3)C=C2)c2ccc(O)cc2S(=O)(=O)[O-])cc1 | 1.56 µM (active) | –
33 | O=C(OCCOCCOCCOC(=O)c1ccccc1)c1ccccc1 | – | inactive

System: not listed separately
Experiment: CCTE_Mundy_HCI_iCellGluta_NOG_NeuronCount: CCTE's Neurite Outgrowth Assay in iCellGluta cells for Neuron Count, Mundy Lab (AID 2284340);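 note: cells fixed about 48 h after compound addition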
Details: not given
How it was run: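 Neuron count read by automated high-content imaging of Hoechst 33342 and betaIII-tubulin/Alexa Fluor-488 labelling in human iPSC glutamatergic neurons. Activity fitted relative to DMSO.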

Row | Compound | outcome | AC50
34 | O=C(O)C(F)(F)C(F)(F)OC(F)(F)F | inactive | –
35 | FC(F)(F)C(F)(F)C(F)(F)C(F)(F)CCI | inactive | –
36 | FC(F)(F)C(F)(F)C(F)(F)C(F)(F)C(F)(F)C(F)(F)C(F)(F)C(F)(F)F | inactive | –
37 | FC(F)(F)C(F)(F)C(F)(F)C(F)(F)C(F)(F)C(F)(F)C(F)(F)C(F)(F)CCS | – | 5 µM (active)
38 | O=C(O)C(F)(F)C(F)(F)C(F)(F)C(F)(F)C(F)(F)C(F)(F)C(F)(F)C(F)(F)Cl | inactive | –
39 | CC(CCl)OP(=O)(OC(C)CCl)OC(C)CCl (stereo unspecified) | inactive | –
40 | CC(C)(C)C(=O)CC(=O)C(F)(F)C(F)(F)C(F)(F)F | inactive | –
41 | FC(F)(F)C(F)(F)C(F)(F)C(F)(F)C(F)(F)C(F)(F)CC1CO1 (stereo unspecified) | inactive | –
42 | OCC(F)(F)C(F)(F)C(F)(F)C(F)F | inactive | –
43 | N=C(N)C(F)(F)C(F)(F)C(F)(F)C(F)(F)C(F)(F)C(F)(F)C(F)(F)F | inactive | –
44 | C=C(C)C(=O)OCC(F)(F)C(F)(F)C(F)(F)F | inactive | –
45 | O=P(O)(O)OCCC(F)(F)C(F)(F)C(F)(F)C(F)(F)C(F)(F)C(F)(F)F | inactive | –
46 | FC(F)(F)C(F)(F)C(F)(F)CI | inactive | –
47 | C=CC(=O)OCC(F)(F)C(F)(F)C(F)(F)C(F)(F)COC(=O)C=C | inactive | –
48 | O=C(O)C(F)(F)C(F)(F)C(F)(F)F | inactive | –
49 | OCC(F)(F)C(F)(F)C(F)(F)F | inactive | –
50 | O=C(CC(=O)C(F)(F)C(F)(F)F)C(F)(F)F | inactive | –
51 | OCCCC(F)(F)C(F)(F)C(F)(F)C(F)(F)C(F)(F)C(F)(F)C(F)(F)F | inactive | –
